Data from PubChem BioAssay AID588342 (National Center for Advancing Translational Sciences (NCATS), 2011).
Among all 360,000 compounds or so, about 25,000 (6.9%) were called active. Inconclusive results (about 9%) are left out. Calls come from the whole dose curve; as a rule, active = well fitted inhibition curve with a large enough effect; inconclusive = small, poorly fitted or top-dose-only effect; inactive = flat fitted curve, though single readings scatter. Shown is part of a subset that was picked to be rich in actives. Entries that show only a call come without a potency.

These compounds were tested against Luciferin 4-monooxygenase (Photinus pyralis) (UniProt P08659) (assay: qHTS profiling assay for firefly luciferase inhibitor/activator using purifed enzyme and Km concentrations of substrates (counterscreen for miR-21 project)). Settings: purified FLuc, luminescence inhibition; series mostly up to 57.5 µM.
Sequence of Luciferin 4-monooxygenase (Photinus pyralis) (P08659 whole entry, looked up): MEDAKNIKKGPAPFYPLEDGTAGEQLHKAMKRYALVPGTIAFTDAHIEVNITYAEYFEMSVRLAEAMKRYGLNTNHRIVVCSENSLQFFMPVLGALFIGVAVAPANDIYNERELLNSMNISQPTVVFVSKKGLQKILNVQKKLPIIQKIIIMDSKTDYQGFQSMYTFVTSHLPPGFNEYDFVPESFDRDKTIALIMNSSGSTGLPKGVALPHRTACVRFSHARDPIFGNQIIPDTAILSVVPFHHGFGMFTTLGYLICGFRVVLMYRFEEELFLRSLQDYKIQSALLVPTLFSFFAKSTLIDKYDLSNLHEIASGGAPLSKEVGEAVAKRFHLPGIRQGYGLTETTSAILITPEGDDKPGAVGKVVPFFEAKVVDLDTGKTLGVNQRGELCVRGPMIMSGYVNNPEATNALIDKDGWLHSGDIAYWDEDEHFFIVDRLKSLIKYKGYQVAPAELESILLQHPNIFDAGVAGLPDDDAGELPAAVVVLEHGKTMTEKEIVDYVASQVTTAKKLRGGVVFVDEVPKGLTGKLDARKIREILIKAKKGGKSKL
How it was run: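 Purified P. pyralis luciferase, 10 nM final, with Km-level 10 uM D-luciferin and 10 uM ATP in 50 mM Tris acetate pH 7.5, 10 mM Mg acetate, 0.01% Tween-20, 0.05% BSA; 6-point qHTS titration about 60 µM downward; luminescence read.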
Note: nearly all actives have a fitted effect of over 55% in size.
Potency is the fitted concentration of half-maximal effect.

Row | Compound | Potency
1 | Cn1c(SCC(=O)Nc2ccc(Br)cc2F)nnc1-c1ccco1 | inactive
2 | CC(=O)Nc1ccc(NC(=O)CCCc2nc(-c3ccc(C(C)(C)C)cc3)no2)cc1 | 2.69 µM (active)
3 | CCCCN(Cc1ccccc1)C(=O)C1CCN(Cc2sccc2C)CC1 | inactive
4 | COc1ccc(Cl)cc1NC(=O)CN(C)C(=O)CNC(=O)C12CC3CC(CC(C3)C1)C2 | inactive
5 | O=S(=O)(NCC(c1ccccc1)N1CCc2ccccc21)c1ccccc1 (stereo not given) | inactive
6 | O=C(/C=C/c1ccc(Cl)c([N+](=O)[O-])c1)c1cccnc1 | inactive
7 | CCn1cc(C(=O)NCc2ccc(C)cc2)c(=O)c2cc(S(=O)(=O)N3CCc4ccccc4C3)ccc21 | inactive
8 | CC1CCN(C(=O)COC(=O)CCC(=O)c2cccs2)CC1 | inactive
9 | CCOC(=O)N1CCN(C(=O)C(=O)Nc2sc3c(c2C#N)CC(C)(C)OC3)CC1 | 16.9 µM (active)
10 | Cc1ccc(C(=O)Nc2ncccc2C)cc1S(=O)(=O)N1CCOCC1 | inactive
11 | COc1cc(OC)cc(C(=O)NCCSCc2ccco2)c1 | inactive
12 | O=C(/C=C\c1cn(-c2ccccc2)nc1-c1cccs1)N1CCOCC1 | 7.57 µM (active)
13 | Cc1ccc2c(c1)c1ncn(Cc3ccc(F)cc3)c(=O)c1n2C | inactive
14 | CC(C)c1ccc(C2C(C(=O)c3ccco3)=C(O)C(=O)N2CC2CCCO2)cc1 (stereo not given) | inactive
15 | COC(=O)c1sc(NC(=O)c2csc3c2CCCC3)nc1C | 2.39 µM (active)
16 | CCOC(=O)c1cc(NC(=O)c2ccc(F)cc2)c(=O)n2c1oc1ccccc12 | inactive
17 | Cn1nnc2cc(C(=O)NCCC3=CCCCC3)ccc21 | 5.36 µM (active)
18 | Cn1c2cc(B(O)O)sc2c2cnn(Cc3ccccc3F)c(=O)c21 | inactive
19 | O=C(CN1CCN(C(=O)c2cccc(F)c2)CC1)Nc1ccccc1F | inactive
20 | CC(C)(C)OC(=O)NCCCCCNC(=O)c1[nH]cnc1C(=O)Nc1nccs1 | inactive
21 | Cc1ccc(-c2cn3cc([N+](=O)[O-])ccc3n2)cc1 | 0.757 µM (active)
22 | Cc1ccc(C)c(N2CCN(Cc3nnc(-c4ccccc4)o3)CC2)c1 | inactive
23 | O=C(CCS(=O)(=O)c1ccccc1)N(Cc1cccnc1)c1nc2c(F)cccc2s1 | inactive
24 | O=C(N/N=C/c1cccc(O)c1)c1cc2c(ccc3ccccc32)o1 | 10.7 µM (active)
25 | Cc1c(NC(=O)c2cc(=O)c3ccccc3o2)c(=O)n(-c2ccccc2)n1C | inactive
26 | Cc1ccc(C(=O)NC(=S)Nc2ccc(N3CCOCC3)cc2)cc1 | inactive
27 | O=C1C=C(c2ccnc3cc(Cl)ccc23)C[C@@H](c2ccc3c(c2)OCO3)C1 | inactive

Row | Compound | Potency
28 | O=C(c1[nH]ncc1-c1ccc(Cl)cc1)C1CO1 (stereo not given) | inactive
29 | CCc1ccccc1NC(=O)CN(C)C(=O)c1cc(C2CC2)nn1-c1ccccc1 | inactive
30 | C/C(=N\Nc1cccc(C(=O)O)c1)c1ccc2c(c1)Nc1ccccc1S2 | 7.57 µM (active)
31 | CCCc1cc(-c2nc(-c3ccc(C)cc3)cs2)ccn1 | 23.9 µM (active)
32 | O=C(Nc1ccc2c(c1)OCO2)c1sc2cc(Cl)ccc2c1Cl | inactive
33 | CCOc1ccc(C(=O)CCC(=O)NC2=NCCS2)cc1 | inactive
34 | COc1cc(C(=O)NNC(=O)CN2C(=O)NC3(CCCC3)C2=O)cc(OC)c1OC | inactive
35 | CCOc1ccc(Nc2oc(/C=C/c3ccc(F)cc3)nc2C#N)cc1 | inactive
36 | Cc1ccc(NC(=O)CN(C)C(=O)c2ccc(Br)o2)cc1 | inactive
37 | Cc1ccc2nc(-c3ccccn3)cc(C(=O)Nc3ccc4c(c3)OCO4)c2c1 | inactive
38 | COc1ccc(-c2cn[nH]c2-c2ccc(OC)cc2)cc1 | inactive
39 | O=C(Nc1ncccc1O)c1ccc(S(=O)(=O)N2CCCC2)cc1 | inactive
40 | Cc1ccc2nc(CN3CCN(S(=O)(=O)c4ccc(C)c(C)c4)CC3)oc2c1 | inactive
41 | CCCCSc1ncnc2c1sc1nc(N3CCOCC3)c3c(c12)CCCC3 | inactive
42 | CC1CN(C(=S)Nc2ccc(Br)cc2Cl)CC(C)O1 (stereo not given) | inactive
43 | Cc1ccc(SCCC(=O)Nc2cc(C)on2)cc1 | inactive
44 | Cc1nnsc1C(=O)Nc1cccc(Cl)c1C | inactive
45 | CN(C)c1ccc(S(=O)(=O)NCC(=O)NCC2CCCCC2)cc1[N+](=O)[O-] | inactive
46 | O=S(=O)(N1CCCCC1)N1CCNCC1 | inactive
47 | O=c1onc(-c2cccs2)n1Cc1ccccc1 | inactive
48 | Cc1ccc(CN2CC(C(=O)N3CCN(S(=O)(=O)c4ccccc4)CC3)CC2=O)cc1 (stereo not given) | inactive
49 | Cc1ccc(NC(=O)C(Cc2ccccc2)NS(=O)(=O)c2ccc3c(c2)oc(=O)n3C)cc1C (stereo not given) | inactive
50 | OCCN1CCN(C(=S)c2ccc(-c3ccccc3)cc2)CC1 | inactive
51 | Cc1ccc(OS(=O)Nc2cccc3nccnc23)cc1 (stereo not given) | inactive
52 | CCN(Cc1ccccc1)C(=O)CCS(=O)(=O)c1ccc2c(c1)oc(=O)n2C | inactive
53 | CCOC(=O)CSc1nnc(NC(=O)c2cccc(S(=O)(=O)N3CCCC3)c2)s1 | 23.9 µM (active)
54 | Cc1ccc(-c2cc(C(=O)Nc3nn[nH]n3)c3ccccc3n2)c(C)c1 | 15.1 µM (active)

Row | Compound | Potency
55 | Cc1ccc(N2CC(C(=O)Nc3cc(Cl)ccc3-n3cncn3)CC2=O)cc1 (stereo not given) | inactive
56 | CC(=O)Nc1ccc(/C=C/C(=O)c2ccccc2)cc1 | 1.35 µM (active)
57 | O=C(Cc1ccccc1)Nc1cccc(C(=O)N/N=C/c2ccco2)c1 | inactive
58 | CCN(CC)c1ccc(NS(=O)(=O)c2cc(-c3cc(C)no3)ccc2C)c(C)c1 | inactive
59 | COc1ccc(C2=NN(C(=O)CSc3nnnn3C)C(c3ccco3)C2)cc1 (stereo not given) | inactive
60 | CCOC(=O)c1c(C)[nH]c(C)c1S(=O)(=O)N1CCC(C(=O)Nc2ccc(C)c(Cl)c2)CC1 | inactive
61 | COc1ccc(OC)c(NC(=O)c2cnn(-c3ccccc3Cl)c2NC(=O)c2ccco2)c1 | inactive
62 | CN(C)c1ccc(-c2nnc(-c3cccnc3)o2)cc1 | 9.53 µM (active)
63 | COc1ccc2c(c1)c(N1CCCC1=O)c(C(=O)Nc1ccc(OC)c(Cl)c1)n2C | inactive
64 | O=C1N=C(N2CCOCC2)S/C1=C\C=C/c1ccccc1 | 10.7 µM (active)
65 | COc1ccccc1C(=O)Nc1ccc(C)c(S(=O)(=O)N2CCCCC2)c1 | inactive
66 | Cc1ccc(S(=O)(=O)N2CCOCC2)cc1NC(=O)CSc1nnc(N)s1 | inactive
67 | COc1ccc(CCNc2nc3c(-c4cccc(F)c4)nnn3c3ccccc23)cc1OC | inactive
68 | CCCc1nc2c(c(=O)c3ccccc3n2C)c(=O)n1-c1cc(C)cc(C)c1 | 15.1 µM (active)
69 | CCCSc1nc2[nH]ncc2c(=O)[nH]1 | inactive
70 | COc1ccc2c(CC(=O)OCC(=O)Nc3ccccc3[N+](=O)[O-])coc2c1 | inactive
71 | COc1ccc(CCNC(=O)COC(=O)Cc2cccc(F)c2)cc1 | inactive
72 | COc1ccc(CCNC(=O)c2cn(C)c3ccc(S(=O)(=O)N(C)C4CCCCC4)cc3c2=O)cc1OC | inactive
73 | CCOC(=O)/C(=N\Nc1cc(Cl)ccc1Cl)N1CCN(C)CC1 | inactive
74 | CCOC(=O)C1CN(S(=O)(=O)c2ccc(F)cc2)C1 | inactive
75 | CNc1nc(-c2ccccc2)cc(-c2ccccc2)n1 | inactive
76 | O=C(Nc1ccc2sc3ccccc3c(=O)c2c1)c1ccccc1Cl | 2.13 µM (active)
77 | C=CCn1c(SCC(N)=O)nnc1-c1cc2c(s1)CCC(CC)C2 (stereo not given) | 7.57 µM (active)
78 | COc1ccc(CCNc2ncnc3onc(-c4ccc(Cl)cc4)c23)c(OC)c1 | inactive
79 | COc1ccccc1CNC(=O)CCCn1c(=O)c2ccccc2n(CC(=O)Nc2ccc(C)cc2Cl)c1=O | inactive
80 | CCN(C(=O)CSc1ncnc2sccc12)c1c(N)n(Cc2ccccc2)c(=O)[nH]c1=O | inactive
81 | Cc1ccsc1C(=O)OCC(=O)c1cc2ccccc2o1 | 5.36 µM (active)

Row | Compound | Potency
82 | Cc1cc(Br)ccc1NC(=O)Cn1cnc2sc(C)c(S(=O)(=O)N3CCN(C)CC3)c2c1=O | inactive
83 | Cn1c(C(=O)Nc2cccc(C(F)(F)F)c2)cc2c(=O)n3ccccc3nc21 | inactive
84 | COc1ccc2cc(C(=O)C3CCCN(C(=O)c4sc(C)nc4C)C3)ccc2c1 (stereo not given) | inactive
85 | CCC(=O)N1CCc2cc(CNS(=O)(=O)c3ccc(Br)s3)ccc21 | inactive
86 | COc1cc(C(=O)OCC(=O)NC(C)CCc2ccccc2)cc(OC)c1OC (stereo not given) | inactive
87 | CC(C)CNC(=O)/C=C/C(=O)O | inactive
88 | CC(=O)NS(=O)(=O)c1ccc(NC(=O)C2C3C=CC(C3)C2C(=O)O)cc1 (stereo not given) | inactive
89 | COc1ccc2c(C)c(CCC(=O)NCc3ccc(OC)c(OC)c3)c(=O)oc2c1 | inactive
90 | CC1CCCN(CC(O)COc2ccc3c(c2)OCO3)C1 (stereo not given) | inactive
91 | COC(=O)c1cc(NC(=O)CCc2c(C)nc3c4c(C)cc(C)nc4nn3c2C)cc(C(=O)OC)c1 | inactive
92 | COc1ccc(CNC(=O)CN(Cc2ccccc2Cl)C(=O)c2csnn2)cc1 | inactive
93 | COC(=O)CNS(=O)(=O)c1ccc(Cc2ccc(S(=O)(=O)NCC(=O)OC)cc2)cc1 | 3.79 µM (active)
94 | Brc1ccccc1C1Nc2cccc3cccc(c23)N1 | inactive
95 | CCOC(=O)c1c(C)oc2nc(C)nc(Nc3ccc(CC)cc3)c12 | inactive
96 | COc1ccccc1C(CNC(=O)c1ccc(C)c(S(=O)(=O)N2CCCCC2)c1)N(C)C (stereo not given) | inactive
97 | CCCn1nc(NS(=O)(=O)c2ccc(F)cc2)c2cc3ccccc3nc21 | inactive
98 | O=C(CN1C2CCC1CC(NC(=O)C1CC1)C2)NCc1ccccc1 (stereo not given) | inactive
99 | CN(C)CCCN(C(=O)c1ccc(S(=O)(=O)N2CCCc3ccccc32)cc1)c1nc2ccc(F)cc2s1 | inactive
100 | CCCOc1ccc(-c2nc(N)n[nH]2)cc1 | 13.5 µM (active)
101 | COC(=O)[C@]1(C)CCC[C@@]2(C)C3CC[C@]4(OC(C)=O)C[C@@]3(CCC21)CC4=NO (stereo not given in full) | inactive
102 | Cc1nn(CC(=O)Nc2ccc3c(c2)OCO3)c(C)c1[N+](=O)[O-] | inactive
103 | O=c1c(Cl)c(NC2CC2)cnn1-c1ccccc1 | inactive
104 | NC(=O)NCCCC(=O)O | inactive
105 | CCOC(=O)c1c(-c2ccc(-c3ccccc3)cc2)csc1NC(=O)CCC(=O)O | inactive
